Source: PubChem BioAssay AID588382 (National Center for Advancing Translational Sciences (NCATS), 2011)
“And” between values parts separate entries of the source, which are not always exact repeats. Equal entries are not always repeated. Screen size: about 1,300 compounds; about 150 (12%) were called active. Another 30% or so got no clear call; they are omitted. Calls come from the whole dose curve; as a rule, active = well fitted cell-killing curve with a large enough effect; inconclusive = small, poorly fitted or top-dose-only effect, or effect the other way; inactive = flat fitted curve, though single readings scatter. The entries come from a sample that favours actives as a whole. A call without a number means that no potency is given here.

Experiment: qHTS of small molecules that selectively kill Giardia lamblia: Hit Validation in HepG2 cytotox;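 note: compound exposure lasted overnight at 37 deg C; nearly all actives have a fitted effect of over 55% in size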
Conditions: cell viability; Potency: HepG2 cytotoxicity; series mostly up to 38.3 µM
Source text: Giardia lamblia is a human pathogen afflicting impoverished nations, and the most common cause of outbreaks of diarrhea in the United States. Giardia has been classified by the CDC as a category B bioterrorism organism. The favored anti giardiasis drugs in the US are metronidazole or tinidazole, compounds that have undesirable side effects. Moreover, increasing resistance to drug regimes and recurrence are a concern. It is thus clear that alternative drug treatments are needed.
In a collaboration between the University of Maryland, College Park and the NIH Chemical Genomics Center, a bioluminescence Giardia viability assay based on the trophozoites' ATP content was developed. This assay is suitable for high throughput screening, and miniaturized the assay for compound screening in 1536-well plates. The goal of the project is to screen the Molecular Libraries Small Molecule Repository (MLSMR) for compounds that selectively kill Giardia trophozoites. This counterscreen looks at the toxicity of the compounds against the human HepG2 cell line.
NIH Chemical Genomics Center [NCGC]
NIH Molecular Libraries Probe Centers Network [MLPCN]
Assay Submitter (PI): Osnat Herzberg, University of Maryland, College Park, MD.
4 uL of HepG2 cells ae dispensed into white 1536-well plates. They are incubated overnight at 37 deg C and then 23 nL of compounds are transferred to the wells with a pintool. Plates are incubated overnight at 37 deg C. 2 uL of ATPLite is added and the plates are incubated for 15 min at room temperature before they are read on the ViewLux for luminiescence.
Potency is the fitted concentration of half-maximal effect.

SMILES | Potency
O=[N+]([O-])c1ncn(Cc2c(Cl)cccc2Cl)n1 | inactive
[O-][n+]1c2ccccc2c2n1CCCN=C2c1ccc(Cl)cc1 | inactive
O=C(COc1cccnc1[N+](=O)[O-])NCc1ccc(F)cc1 | inactive
CN(C(=O)CSc1nc2ccccc2c(=O)n1-c1ccc(F)cc1)C1CCS(=O)(=O)C1 (stereo not given) | inactive
Cc1nc2ccccn2c1C(=O)N/N=C/c1ccc([N+](=O)[O-])o1 | 14.7 µM (active)
Cc1ccc([C@H]2C(C(=O)O)=CC[C@@H](c3ccc(C)cc3)N2S(=O)(=O)c2ccc(C)cc2)cc1 | inactive
COc1ccc(C(=S)NC2CCCCC2)cc1 | inactive
O=[N+]([O-])C(/C=C(\Cl)[N+](=O)[O-])=C(N1CCCCC1)N1CCCCC1 | inactive
Cc1cc(C2=NNC(=NC3CC3)SC2)c(C)n1-c1ccccc1F | 0.927 µM (active)
NC(=S)NN=C1CCCCCCCC1 | inactive
COc1ccc(-n2nc([N+](=O)[O-])c(=NCCc3ccc(Cl)cc3)n2O)cc1 | inactive
COc1cc(/C=C/c2ccc3cccc(OC)c3n2)c(OC(C)=O)c([N+](=O)[O-])c1 | inactive
CCOc1ccc2nc(NC(=O)c3c([N+](=O)[O-])cnn3CC)sc2c1 | inactive
Cc1nc2c(N=Nc3ccccc3F)c(N)nn2c(N)c1C#N | inactive
CC(Oc1cccnc1[N+](=O)[O-])C(=O)Nc1ccc(F)cc1 (stereo not given) | inactive
COc1cccc([C@@H]2CC=C(C(=O)O)[C@H](c3cccc(Cl)c3)N2S(=O)(=O)c2ccc(C)cc2)c1 | inactive
CN(C)CCCN=c1cc(-c2ccccc2)oc2ccc(Cl)cc12 | inactive
CC1CC(C)C(=NNC(N)=O)C(C(O)CC2CCC(=O)NC2=O)C1 (stereo not given) | inactive
COc1ccc(-n2nc([N+](=O)[O-])c(=NC3CCN(Cc4ccccc4)CC3)n2O)cc1 | inactive
O=[N+]([O-])c1ccc(/C=N/Nc2ncccc2[N+](=O)[O-])s1 | inactive
O=[N+]([O-])c1ccc(/C=C/C2=NN(c3ccccc3)C(c3ccco3)C2)o1 (stereo not given) | inactive
Cc1ncc(CO)c(/C=N/NC(=O)c2cc3c(s2)CCCC3)c1O | 2.07 µM (active)

SMILES | Potency
Cc1ccnc(NC(=O)c2ccc3c(c2)OCO3)c1 | 0.585 µM (active)
COc1ccc(C(=O)N(Cc2ccccc2)c2cccc(C)c2)cc1 | inactive
Cc1cnc([N+](=O)[O-])n1CCOC(=O)NC(=O)c1ccc(F)cc1 | inactive
Cc1cc2nc(-c3ccc[nH]c3=O)[nH]c2cc1C | 2.33 µM (active)
Cc1ccccc1N1CCN(Cc2ccc([N+](=O)[O-])o2)CC1 | inactive
Cc1nc2c(o1)C(=O)c1ccccc1C2=Nc1ccccc1 | 4.65 µM (active)
Clc1ccc2c(N/N=C/c3ccccc3Br)ccnc2c1 | 14.7 µM (active)
O=[N+]([O-])c1ccc(CSc2nnc(-c3cnccn3)o2)cc1 | inactive
CCOC(=O)C1=C(C)N=c2s/c(=C/c3cccc([N+](=O)[O-])c3O)c(=O)n2C1c1cc(OC)c(OC)c(OC)c1 (stereo not given) | inactive
CC(OC(=O)c1ccc([N+](=O)[O-])s1)C(=O)NC1CCCCC1C (stereo not given) | inactive
CC(=O)N(/N=C/c1ccc([N+](=O)[O-])o1)c1nc2ccccc2c(=O)n1-c1ccccc1 | inactive
COC(=O)c1sc(NC(=O)c2ccc([N+](=O)[O-])o2)c(C#N)c1C | inactive
O=[N+]([O-])c1cn(-c2nc(-c3ccco3)cc(C(F)(F)F)n2)cn1 | inactive
O=[N+]([O-])c1cccc(-n2nnnc2CNCc2ccccc2)c1 | inactive
Clc1ccc2oc(-c3ccccc3)cc(=NCCCN3CCOCC3)c2c1 | inactive
Cc1onc(NC(=O)c2ccc([N+](=O)[O-])o2)c1Br | inactive
CN(C)CCCn1cnc2c(c1=N)C(c1ccccc1)c1ccc3ccccc3c1O2 (stereo not given) | 2.07 µM (active)
Cc1ccc(OCc2ccc([N+](=O)[O-])cc2)c([N+](=O)[O-])n1 | inactive
O=C(Nc1ccc(N2CCCC2)c(Cl)c1)c1ccc([N+](=O)[O-])o1 | 7.36 µM (active)
NC(=O)c1ccc(Nc2ccc([N+](=O)[O-])cc2[N+](=O)[O-])cc1 | inactive
c1ccc(-c2nc(-c3cnc4ccccc4n3)cs2)cc1 | inactive
O=C(Nc1ncccn1)c1ccc([N+](=O)[O-])o1 | inactive

SMILES | Potency
COCCn1c(C)cc(C(=O)COc2cccnc2[N+](=O)[O-])c1C | inactive
NCCCn1c(C(=O)c2ccc(Cl)cc2)c2ccc(C(F)(F)F)cc2[n+]1[O-] | inactive
CCn1c(=NC(=O)c2cccc(N3C(=O)CCC3=O)c2)sc2c(OC)ccc(OC)c21 | inactive
O=C(Nc1ccc(S(=O)(=O)N2CCOCC2)cc1)c1ccc([N+](=O)[O-])o1 | 13.1 µM (active)
Nc1nc(F)nc2c1ncn2[C@@H]1O[C@H](CO)[C@@H](O)[C@@H]1O | inactive
CCOc1ccc(-c2cc(C(=O)N3CCN(c4ccccn4)CC3)c3ccccc3n2)cc1 | 1.65 µM (active) and 414 nM (active)
CCOC(=O)C1=C(C)N=c2s/c(=C\c3ccc(O)c([N+](=O)[O-])c3)c(=O)n2C1c1ccccc1OC (stereo not given) | inactive
O=[N+]([O-])c1ccc(/C=C/c2ccnc3ccccc23)c([N+](=O)[O-])c1 | inactive
Cc1cccc(N2CCN(C(=S)Nc3ccc4nc(N5CCN(C)CC5)cc(C)c4c3)CC2C)c1 (stereo not given) | 18.5 µM (active)
O=C(N/N=C/c1ccc([N+](=O)[O-])o1)c1cc(-c2ccc(-c3ccccc3)cc2)nc2ccccc12 | 2.61 µM (active)
COC(=O)N/N=C/c1ccc([N+](=O)[O-])s1 | inactive
Cc1ccc(NC(=O)CN2C(=O)S/C(=C/c3ccc(O)c([N+](=O)[O-])c3)C2=O)cc1C | inactive
O=c1c(-c2ccc(F)cc2)coc2cc(O)ccc12 | inactive
Cc1ccc(NC(C)C(=O)N/N=C/c2ccc([N+](=O)[O-])s2)cc1 (stereo not given) | inactive
Cc1[nH]c2ccccc2c1C(=O)C(C)OC(=O)c1ccc([N+](=O)[O-])o1 (stereo not given) | inactive
N/C(=N/OC(=O)c1ccc(Cl)cc1)c1ncc([N+](=O)[O-])s1 | inactive
N=NC(=O)c1ccccc1Nc1c(O)[nH]c2ccccc12 | 16.5 µM (active)
COc1ccc(-n2nc([N+](=O)[O-])c(=NCc3ccc4c(c3)OCO4)n2O)cc1 | inactive
CC(=O)c1c(C)n([O-])c2ccc(C)cc2[n+]1=O | inactive
C[C@@H]1CN([C@@H](C)CO)C(=O)c2cccc(NS(=O)(=O)c3cccs3)c2O[C@H]1CN(C)Cc1ccc(C(F)(F)F)cc1 | inactive
Cc1ccc(C(=O)NC(=O)OCCn2c(C)cnc2[N+](=O)[O-])cc1 | inactive
